NPR1 antag – human Npr1 receptor antagonism; P16066; HEK293 hNpr1 GloSensor cGMP, ANP-stimulated luminescence; Potency, µM (doses to about 46.3 µM), for inactives: at the top dose activity change, negative = inhibition, hits mostly inhibitors; 1.6% of 76,000 active; AID 1347048; calls by dose curve; further: on the % scale 0 is the no-effect control and ±100 the full control effect; nearly all actives have a fitted effect of over 60% in size
Target sequence (P16066 whole entry, looked up): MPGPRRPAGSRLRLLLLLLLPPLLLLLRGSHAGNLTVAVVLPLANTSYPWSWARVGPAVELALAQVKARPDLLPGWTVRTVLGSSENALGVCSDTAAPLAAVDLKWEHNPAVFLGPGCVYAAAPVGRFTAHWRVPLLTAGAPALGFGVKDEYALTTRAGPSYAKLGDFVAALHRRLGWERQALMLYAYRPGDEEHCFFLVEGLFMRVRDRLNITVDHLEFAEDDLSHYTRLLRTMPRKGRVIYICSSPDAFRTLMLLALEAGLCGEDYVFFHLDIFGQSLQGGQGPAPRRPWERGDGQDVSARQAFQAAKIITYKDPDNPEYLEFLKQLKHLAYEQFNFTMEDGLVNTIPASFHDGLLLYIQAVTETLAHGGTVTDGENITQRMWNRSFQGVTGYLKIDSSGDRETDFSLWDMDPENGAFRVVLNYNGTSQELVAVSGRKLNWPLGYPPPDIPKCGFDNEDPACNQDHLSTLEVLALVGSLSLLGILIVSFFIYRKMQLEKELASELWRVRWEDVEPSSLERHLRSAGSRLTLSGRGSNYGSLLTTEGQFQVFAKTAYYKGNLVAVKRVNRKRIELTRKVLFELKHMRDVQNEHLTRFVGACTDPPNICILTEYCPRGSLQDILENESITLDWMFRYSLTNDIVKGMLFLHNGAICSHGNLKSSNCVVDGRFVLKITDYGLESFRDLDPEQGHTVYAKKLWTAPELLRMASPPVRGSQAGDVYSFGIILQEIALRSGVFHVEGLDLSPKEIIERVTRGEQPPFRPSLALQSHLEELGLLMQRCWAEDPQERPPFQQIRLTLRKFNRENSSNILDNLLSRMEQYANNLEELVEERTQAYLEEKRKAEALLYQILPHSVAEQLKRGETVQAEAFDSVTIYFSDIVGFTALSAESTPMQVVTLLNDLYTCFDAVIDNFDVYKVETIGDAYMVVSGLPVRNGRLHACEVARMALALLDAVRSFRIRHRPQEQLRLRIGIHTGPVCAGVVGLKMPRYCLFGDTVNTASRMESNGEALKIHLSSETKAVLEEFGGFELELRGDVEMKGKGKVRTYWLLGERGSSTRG
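Compound pre-incubated 30 min at room temperature on GloSensor-loaded HEK293 cells stably carrying hNpr1 and the pGS-40F cGMP biosensor. Stimulation uses hNppA at 0.1 nM final; luminescence is taken at baseline and 20 min post-agonist.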
HEK293 tox – kills HEK 293 cells. HEK 293 viability, ATP luminescence (CellTiter-Glo), 48-72 h. Potency, µM (highest dose often 115 µM), for the others: top-dose activity change, negative = cytotoxicity, usual class: inhibitors. 6.6% of 94,000 active; further: on the % scale 0 is the no-effect control and ±100 the full control effect; nearly all actives have a fitted effect of over 60% in size
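Read-out: CellTiter-Glo ATP luminescence. Cells: HEK 293, 250 cells/well. Exposure: 48 or 72 hr, 37 degree Celsius.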
NIH3T3 tox – cytotoxic compounds in NIH 3T3 cells. 4.3% of 94,000 active. AID 1345082. Potency, µM (series often up to 96.7 µM), without a hit: at the highest dose activity change, negative = cytotoxicity, most hits filed as inhibitors. NIH 3T3 viability, CellTiter-Glo ATP luminescence, 48-72 h; further: on the % scale 0 is the no-effect control and ±100 the full control effect; nearly all actives have a fitted effect of over 55% in size
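NIH 3T3 cells at 400 cells/well received 23 nL of compound by pintool and were incubated 48 or 72 h at 37 °C. Viability was read as ATP-coupled CellTiter-Glo luminescence.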
GPT2 inhibitor – GPT2 alanine aminotransferase inhibition. Q8TD30. Recombinant GPT2, coupled pyruvate oxidase/HRP Amplex Red fluorescence. Potency, µM (series often up to 57.7 µM), for the others: at the top dose activity change, negative = inhibition, actives largely listed as inhibitors. AID 1671188. 0.25% of 100,000 active; further: on the % scale 0 is the no-effect control and ±100 the full control effect; nearly all actives have a fitted effect of over 60% in size
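Fluorescence of coupled pyruvate oxidase/HRP/Amplex Red system (50uM Amplex, 30 min, dark) reports pyruvate formed by GPT2. Enzyme reaction: 10ng/uL GPT2, 2mM L-alanine, 250uM a-KG, 30 min room temperature, pH 7.5; 50uM AOA control.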
FLuc inh-1 – inhibitors of firefly (Photinus pyralis) luciferase; Potency, µM (top dose mostly 115 µM), actives largely listed as inhibitors; 2.5% of 76,000 active; purified P. pyralis luciferase, luminescence, biochemical; AID 1347043; further: on the % scale 0 is the no-effect control and ±100 the full control effect; nearly all actives have a fitted effect of over 65% in size
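Purified 10nM P. pyralis luciferase with 10uM D-luciferin and 10uM ATP in 50mM Tris acetate pH 7.5, 10mM Mg acetate, 0.01% Tween-20, 0.05% BSA. qHTS titration; luminescence read by CCD imager.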
FLuc SDR -ATP – firefly luciferase binding stabilization, ATP absent; AID 1963318; Potency, µM (series often up to 32.7 µM), without a hit: at the top dose activation (signal gain), usual class: activators; shares compounds with FLuc inh-1; Purified FLuc-C-HiBiT, Nano-Glo HiBiT luminescence, no ATP; 7.8% of 1,300 active; further: nearly all actives have a fitted effect of over 55% in size
FLuc SDR ATP – stabilizes firefly luciferase with ATP present. shares compounds with FLuc inh-1. purified FLuc-C-HiBiT + ATP, HiBiT complementation luminescence. Potency, µM (series often up to 32.7 µM), without a hit: at the highest dose activation (gain of signal), actives largely listed as activators. 8.7% of 1,300 active. AID 1963319;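 further: signal reports ligand binding via conformational change of the enzyme rather than luciferase catalysis; % of control where 0% means no effect; nearly all actives have a fitted effect of over 55% in size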
FLuc inh-2 – firefly luciferase enzyme inhibition; purified FLuc-C-HiBiT enzyme, luciferin luminescence; 42% of 1,300 active; shares compounds with FLuc inh-1; Potency, µM (highest dose often 32.7 µM), without a hit: at the highest dose activity change, negative = inhibition, hits mostly inhibitors; further: on the % scale 0 is the no-effect control and ±100 the full control effect; nearly all actives have a fitted effect of over 70% in size
* hit, by the source's call; i = inactive; ? = inconclusive; / = no result given; [ ] = remark or other dose. A selection: hits, their analogues and other compounds. The true share with any hit is near 10%. Unless noted, the call rests on the fitted dose curve; in most records, active means well fitted curve in the direction sought with a large enough effect; inconclusive means small, poorly fitted or top-dose-only effect, or another doubt; inactive means no such curve, though single readings can be large; an effect the other way counts as inactive or inconclusive. Potency means the concentration at half of the fitted maximal effect.

SMILES | NPR1 antag | HEK293 tox | NIH3T3 tox | GPT2 inhibitor | FLuc inh-1 | FLuc SDR -ATP | FLuc SDR ATP | FLuc inh-2
CC(C)(Oc1nn(CC2CC2)c2ccc(CN3CCCC3)cc12)C(=O)NC1CCOCC1 | / | / | / | / | / | 12%[49.3 µM] | 10%[49.3 µM] | -3%[49.3 µM]
COc1cccc(Nc2cc3c(cn2)CN(Cc2cccnc2)CCN3)c1 | -17%[70.6 µM] | ? | ? | -6%[88.5 µM] | 5µM* | ? | 14%[49.3 µM] | ?
C[C@@H]1C(=O)O[C@H]2[C@H]1CC[C@@]1(C)Cc3sc(NCc4ccccc4)nc3[C@@H](C)[C@H]21 | ? | ? | ? | -30%[88.5 µM] | 3.5µM* | ? | 17%[49.3 µM] | 7.2µM*
COc1ccc(CC(=O)Nc2ccc(-c3nc4ccccc4s3)c(C)c2)cc1OC | / | / | / | / | / | 19% | 14% | -13%
COCCOc1nc(N)c2[nH]c(=O)n(Cc3ccc(C(=O)O)cc3)c2n1 | / | / | / | / | / | 12%[11.8 µM] | 7%[11.8 µM] | -1%[11.8 µM]
CSc1ccc(-c2ccc3c(c2)C(=O)N2CC[C@H](NC(=O)c4cccs4)[C@H]2C(=O)N3)cc1 | -15% | -15% | -20% | i | 6.3µM* | 17% | 12% | ?
O=C1CCc2cc(NC(=O)c3n[nH]c4ccccc34)ccc2N1 | -26% | ? | ? | -1% | 2.8µM* | ? | ? | 3.1µM*
Cc1cccc(C(=O)Nc2ccc(-c3nc4ccccc4s3)cc2Cl)c1 | / | / | / | / | / | 13% | 8% | -1%
COc1ccccc1CC(=O)N1CCCc2ncc(C(=O)Nc3ccccc3)cc21 | ? | ? | -23%[138 µM] | -5%[88.5 µM] | ? | / | / | /
CCC(=O)NCCC1CCN(C(=O)Nc2ccc(C)c(F)c2)CC1 | -3% | 9% | -3% | -11% | 11µM* | ? | ? | ?
COc1ccc(NC(=O)[C@@H]2C[C@@H](c3cccc(C(F)(F)F)c3)N(C)C2)cc1OC | -22%[70.6 µM] | ? | ? | 3%[88.5 µM] | i | / | / | /
Cc1ccc(-c2cc3c(=O)n(CCNC(=O)c4cccc5[nH]ccc45)ccn3n2)cc1C | -15% | 35µM* | 32µM* | i | 5.6µM* | 23% | 15% | 7.9µM*
Cc1cc(CNC(=O)CC2C=CS(=O)(=O)C2)c2[nH]c(-c3ccccc3)c(C)c2c1 (centres undefined) | -21% | 45µM* | 40µM* | -5% | 6.3µM* | 21% | 13% | ?
COCCN1CCC2(C1)CN(C)c1ccc(C(=O)Nc3ccc(F)cc3)cc12 (centres undefined) | ? | 79µM* | ? | -28%[88.5 µM] | 2.8µM* | ? | ? | 7.2µM*
O=C(c1ccc2c(c1)OCO2)N1CCCC2(C1)Nc1cccnc1NC2=NC1CCCC1 (centres undefined) | -1% | -26% | -13% | ? | i | / | / | /
Cc1ccccc1-c1noc(-c2ccc(NC(C)c3cnn(C)c3)nc2)n1 (centres undefined) | 7.9µM* | 32µM* | 45µM* | -9% | 0.32µM* | ? | ? | 0.99µM*
O=C(NC1CCCC1)C1CCCN1C(=O)c1cccc(-c2ccccn2)c1 (centres undefined) | / | -5% | -15% | i | / | / | / | /
Cc1noc(C2CC3(CCN(C(=O)COc4ccc(F)cc4)CC3)CN2C)n1 (centres undefined) | 2% | 2% | -4% | i | i | / | / | /
Cc1ccc(NC(=O)Nc2ccc(C)n(CC(=O)Nc3ccc(C)c(C)c3)c2=O)cc1 | 4% | -12% | i | -9% | ? | / | / | /
O=C(Cc1ccc(F)cc1)NC1CCN(Cc2ccc(-c3ccsc3)cc2)C1 (centres undefined) | / | ? | ? | -2% | / | / | / | /
O=C(CN1C(=O)NC2(CCCCC2)C1=O)NCCCc1ccccc1 | -1% | 14% | i | -6% | i | / | / | /
CSc1ccc(-c2nc3c([nH]2)CC(C)(C)CNC3=O)cc1 | -23% | ? | -24% | -1%[11.5 µM] | 13µM* | 32% | 17% | ?
CCn1c(C2CCCN(C(=O)Nc3ccc4c(c3)OCCO4)C2)nn(C)c1=O (centres undefined) | -26% | 8% | 1% | i | 6.3µM* | 25% | 18% | ?
COc1ccc(C(=O)Nc2ccccc2-c2nc3ccccc3s2)cc1OC | / | / | / | / | / | 13% | 9% | 0%
Cn1ccc2c(C(=O)NCCc3cnc[nH]3)nc(-c3ccc(N4CCOCC4)cc3)cc21 | -2%[70.6 µM] | ? | ? | -11%[88.5 µM] | 1µM* | ? | ? | 4.5µM*
SMILES | NPR1 antag | HEK293 tox | NIH3T3 tox | GPT2 inhibitor | FLuc inh-1 | FLuc SDR -ATP | FLuc SDR ATP | FLuc inh-2
O=C(Nc1ccc(F)cc1)N1CC(c2nnc(-c3ccncc3)o2)C2(CCOCC2)C1 (centres undefined) | -12% | i | -5% | -5% | i | / | / | /
Cc1ccc(C(=O)Nc2cccc3cccnc23)cc1Cl | / | / | / | / | / | 9% | 8% | -14%
CN1CCN(c2ccc(-c3cc4c(ccn4C)c(C(=O)NCCc4ccccn4)n3)cc2)CC1 | -12% | 35µM* | 20µM* | -3% | 0.79µM* | ? | ? | 2.8µM*
O=C(NCCc1ccccc1Cl)c1ccc2c(c1)nc1n2CCOC1 | / | / | / | / | / | ? | ? | 7µM*
Cc1ccc(-c2cccc(COc3cnc4c(ccn4CC(=O)O)c3)c2)cc1C | / | / | / | / | / | 10%[49.3 µM] | 7%[49.3 µM] | ?
COc1ccc(C(=O)N[C@H]2CCN3C(=O)c4cc(Br)ccc4NC(=O)[C@@H]3C2)cc1 | 6% | i | i | -7% | i | / | / | /
COc1ccc(-c2nc3ccccc3s2)cc1NC(=O)c1cc(OC)c(OC)c(OC)c1 | / | / | / | / | / | 14% | 10% | ?
Cc1ccc(-c2cc(C(=O)O)n(C)c2)cc1 | -14% | 0% | -29% | i | 16µM* | 11% | ? | ?
Cc1cc(-c2cc3c(cn2)CN(Cc2cccs2)CCN3)ccn1 | -21%[70.6 µM] | 89µM* | ? | -4%[88.5 µM] | 6.3µM* | 32%[49.3 µM] | ? | 11µM*
CCOC(=O)c1cccc(NC(=O)CCc2c(C)nc3cc(-c4ccc(Cl)cc4)nn3c2C)c1 | / | / | / | / | / | 13% | ? | 8.8µM*
O=C(c1ccncc1)N1CCC(Cc2nc(C3CC3)n[nH]2)CC1 | 0% | i | -2% | -5% | i | / | / | /
COc1ccc(F)cc1-c1cccc(C(=O)NCCNC(=O)c2ccccc2)c1 | / | ? | ? | i | / | / | / | /
O=C(NCC1CC1)c1nc2c(o1)CCN(Cc1ccc3[nH]ccc3c1)CC2 | 2%[70.6 µM] | ? | ? | -6%[88.5 µM] | i | / | / | /
Cc1ccc2nc([C@H]3CCN(Cc4cccs4)C3)[nH]c2c1 | -28%[70.6 µM] | 56µM* | ? | i | 7.1µM* | 16%[49.3 µM] | 17%[49.3 µM] | ?
Cc1cc(S(=O)(=O)N2CCN(C3CCN(CCc4ccccc4)C3=O)CC2)ccc1F (centres undefined) | 3% | ? | -19% | 1% | i | / | / | /
CC(C)(C)C(=O)Nc1nc2c(s1)C[C@@H]1[C@](C)(CO)[C@H](O)CC[C@@]1(C)[C@@H]2CC(=O)NCc1ccco1 | -17% | -19% | ? | i | i | / | / | /
CCOC(=O)c1cc(-c2ccccc2)nn1Cc1ccccc1 | / | / | / | / | / | 15% | 12% | -6%
COc1ccc(CC(=O)N2CCN(C(=O)c3cccc(-c4ccc(OC)nn4)c3)CC2)cc1 | / | 0% | -9% | / | / | / | / | /
CN(C)c1cccc(C(=O)Nc2ccc(-c3nc4ccccc4s3)cc2)c1 | / | / | / | / | / | 30% | ? | ?

Assay outcomes from PubChem.
